Drawing on PubChem BioAssay (NCI), this text covers growth for 14 compounds.

Among the test systems are EKVX NSCLC; SN12C renal; UO-31 renal; TK-10 renal; ACHN renal; CAKI-1 renal; A498 renal; CCRF-CEM leukemia; MOLT-4 leukemia; SR leukemia.
Holding throughout (assay): NCI-60 one-dose screen, 48 h (100 = growth as untreated, 0 = no growth, -100 = all killed)
What all share (details): 10 µM

About 83,000 compounds went through this panel and 20% of them were active in at least one assay; those are over-represented in the sample as a whole.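 Single-dose data. Exposure time 48 hours. Values below 10 considered active.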 Values without a mark were called inactive. Activity calls are given as the source filed them.

For the compound `COc1ccc2c(c1)/C(=C\c1c[nH]c3ccc(OC)cc13)C(=O)N2`, the growth in the assay on EKVX NSCLC is 47.8%; in the assay with SN12C renal it was 52.8%; with UO-31 renal it was 46.8%; with TK-10 renal, 81.7%; in the assay on ACHN renal, 39.6%; with CAKI-1 renal, 21.3%. Also, the growth is 34.6% with A498 renal, 28.6% in the assay on CCRF-CEM leukemia, 11.7% in the assay on MOLT-4 leukemia and 14.7% in the assay with SR leukemia.
As to `O=C(CC(C(=O)c1ccccc1)N1CCOCC1)c1ccccc1` (stereo not given), the growth is 99.2% in the assay with EKVX NSCLC; 87.3% in the assay on SN12C renal; 89.9% with UO-31 renal; 90.8% with TK-10 renal; 97.3% in the assay on ACHN renal; 100% with CAKI-1 renal. Also, the growth with A498 renal was 89.9%; with CCRF-CEM leukemia it was 9.08% (active); in the assay with MOLT-4 leukemia, 45.7%; in the assay on SR leukemia, 28.5%.
`CC(=O)c1cc(Cl)ccc1O`: the growth in the assay with EKVX NSCLC was 108%; in the assay with SN12C renal, 110%; in the assay with UO-31 renal it was 78.3%; in the assay on TK-10 renal it was 98.9%; in the assay on ACHN renal, 99.8%; with CAKI-1 renal, 107%. In addition, the growth with A498 renal was 100%; in the assay on CCRF-CEM leukemia it was 100%; with MOLT-4 leukemia, 101%; with SR leukemia, 104%.
On to `COc1ccc2c(c1)sc1nc(-c3ccccc3)c(-c3cccnc3)n12`, for which the growth is 83% with EKVX NSCLC; 98.2% with SN12C renal; 95.2% in the assay on UO-31 renal; 116% with TK-10 renal; 97.7% in the assay with ACHN renal; 81.2% with CAKI-1 renal. The growth is 58.4% with A498 renal, 93.1% in the assay with CCRF-CEM leukemia, 86.6% with MOLT-4 leukemia and 86.6% with SR leukemia.
As for `CCN(CC)CCC(CNc1c(C)cnc2cc(Cl)ccc12)c1ccc(Cl)cc1` (stereo not given), the growth is 70.8% in the assay with EKVX NSCLC; 56.7% with SN12C renal; 41.8% in the assay on UO-31 renal; 89.6% in the assay with TK-10 renal; 44.8% in the assay on ACHN renal; 60.1% with CAKI-1 renal. Moreover, the growth with A498 renal is 19.8%; with CCRF-CEM leukemia it was 42%; in the assay with MOLT-4 leukemia, 39.5%; with SR leukemia it was -10.8% (active).
In the case of `CC(C)C[C@H](NC(=O)[C@H](Cc1cccc2ccccc12)NS(=O)(=O)c1cccc2cccnc12)B(O)O`, the growth with EKVX NSCLC is 6.76% (active); in the assay on SN12C renal, 8.75% (active); in the assay on UO-31 renal, -80.2% (active); in the assay with TK-10 renal, -60.2% (active); in the assay on ACHN renal, -3.75% (active); with CAKI-1 renal, -20.7% (active). The growth in the assay on A498 renal was -36.4% (active); in the assay with CCRF-CEM leukemia it was -18.8% (active); in the assay on MOLT-4 leukemia, 1.17% (active); with SR leukemia, 2.44% (active).
With `COc1ccc2c(c1)N(CCO)C1=C(C(=O)OC1)C2c1ccccc1` (stereo not given), the growth in the assay with EKVX NSCLC was 45%; with SN12C renal, 48.1%; with UO-31 renal, 47.1%; in the assay with TK-10 renal, 44.7%; in the assay with ACHN renal it was 48.6%; in the assay on CAKI-1 renal it was 14.9%. For the same compound, the growth with A498 renal is -5.47% (active); with CCRF-CEM leukemia, 20%; in the assay on MOLT-4 leukemia, 35.4%; with SR leukemia it was 20.7%.
`COc1ccc(-c2nc3sccn3c2-c2nc3c([nH]2)C(=O)c2ccccc2C3=O)cc1`: the growth was 83.1% with EKVX NSCLC; 86% with SN12C renal; 71.3% in the assay on UO-31 renal; 111% in the assay with TK-10 renal; 86.4% in the assay with ACHN renal; 84.7% in the assay with CAKI-1 renal. For the same compound, the growth is 49.7% with A498 renal, 79.9% with CCRF-CEM leukemia, 76% in the assay with MOLT-4 leukemia and 76.6% with SR leukemia.
Regarding `O=C(Nc1ccncc1)C(=O)c1cn(S(=O)(=O)c2cc(Cl)cc(Cl)c2)c2ccccc12`, the growth in the assay on EKVX NSCLC was 52.3%; in the assay on SN12C renal it was 73.5%; in the assay on UO-31 renal, 75.2%; with TK-10 renal, 73.1%; with ACHN renal, 68.4%; with CAKI-1 renal, 54.5%. For the same compound, the growth was 63.1% with A498 renal, 67.9% in the assay on CCRF-CEM leukemia, 73% in the assay on MOLT-4 leukemia and 38% in the assay with SR leukemia.
Consider `COc1ccc(-c2nnc(-c3c(-c4ccccc4)nc4ncccn34)o2)cc1OC`, for which the growth with EKVX NSCLC is 114%; in the assay with SN12C renal it was 97.3%; with UO-31 renal, 79%; with TK-10 renal, 111%; with ACHN renal, 88.8%; with CAKI-1 renal it was 103%. Also, the growth is 117% in the assay with A498 renal, 96.7% in the assay on CCRF-CEM leukemia, 93.1% in the assay on MOLT-4 leukemia and 81.1% in the assay on SR leukemia.
Regarding `COc1ccc2c(c1)C(=O)c1c-2c(OCCN2CCCCC2)nc2ccc(OC)cc12`, the growth with EKVX NSCLC is 39.6%; in the assay with SN12C renal, 20%; in the assay on UO-31 renal, -6.08% (active); with TK-10 renal it was 41.1%; in the assay on ACHN renal it was 9.5% (active); in the assay with CAKI-1 renal it was -11.5% (active). The growth with A498 renal was 53.7%; in the assay with CCRF-CEM leukemia, 14.3%; in the assay on MOLT-4 leukemia, 8.36% (active); in the assay on SR leukemia, 2.46% (active).
On to `NC1=NC(=O)C(c2ccccc2)(c2ccccc2)S1`, for which the growth in the assay with EKVX NSCLC is 107%; in the assay on SN12C renal, 106%; in the assay on UO-31 renal, 73.9%; in the assay on TK-10 renal, 100%; in the assay with ACHN renal, 107%; with CAKI-1 renal it was 114%. For the same compound, the growth in the assay with A498 renal is 106%; in the assay with CCRF-CEM leukemia, 97.1%; in the assay with MOLT-4 leukemia, 97.5%; in the assay with SR leukemia it was 94.8%.
For `CN(C)CCN1C(=O)c2cccc3cc(N)cc(c23)C1=O`, the growth with EKVX NSCLC was 45.2%; in the assay on SN12C renal, 30.9%; with UO-31 renal, -26.8% (active); in the assay with TK-10 renal, 32.9%; with ACHN renal, -30.3% (active); with CAKI-1 renal it was 3% (active). The growth was 41.8% in the assay on A498 renal, 13.6% in the assay with CCRF-CEM leukemia, -2.12% (active) in the assay with MOLT-4 leukemia and 8.08% (active) with SR leukemia.
On to `C=C(NC(=O)C(=C)NC(=O)c1csc(C2=NC3c4csc(n4)C4NC(=O)c5csc(n5)C(C(C)(O)C(C)O)NC(=O)C5CSC(=N5)/C(=C/C)NC(=O)C(C(C)O)NC(=O)c5csc(n5)C3(CC2)NC(=O)C(C)NC(=O)C(=C)NC(=O)C(=C)NC(=O)C(C(C)C)NC2C=Cc3c(C(C)O)cc(nc3C2O)C(=O)OC4C)n1)C(N)=O` (stereo not given), for which the growth in the assay with EKVX NSCLC is 42.2%; in the assay on SN12C renal it was 30.4%; in the assay with UO-31 renal it was -42.2% (active); in the assay on TK-10 renal, -9.31% (active); in the assay on ACHN renal, -26.8% (active); in the assay with CAKI-1 renal it was 15.8%. Also, the growth is -30.3% (active) with A498 renal, -31.7% (active) in the assay on CCRF-CEM leukemia, -15% (active) with MOLT-4 leukemia and 5.93% (active) in the assay on SR leukemia.
